Assay results as given in article PMC5540273 (PLoS ONE, 2017).

Key:
Conditions in all cases: concentration: 1 μM, replicates: in singlicate; n = 1
PIK4CB = tested on: T1, PIK4CB
T1 construct: gene PI4KB

PIKFYVE = tested on: PIKFYVE
PIM1 = tested on: PIM1
PIM2 = tested on: PIM2
PIM3 = tested on: PIM3
PIP5K1A = tested on: PIP5K1A
PIP5K1C = tested on: PIP5K1C
PIP5K2B = tested on: PIP5K2B
PIP5K2C = tested on: T2, PIP5K2C
T2 construct: gene PIP4K2C

PKAC-alpha = tested on: T3, PKAC-alpha
T3 construct: gene PRKACA

PKAC-beta = tested on: T4, PKAC-beta
T4 construct: gene PRKACB

PKMYT1 = tested on: PKMYT1
PKN1 = tested on: PKN1
PKN2 = tested on: PKN2
PLK1 = tested on: PLK1
PLK2 = tested on: PLK2
PLK3 = tested on: PLK3
PLK4 = tested on: PLK4
PRKCD = tested on: PRKCD
PRKCE = tested on: PRKCE
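Further: KINOMEscan kinase panel screen.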

Structure (SMILES) | %Inh (PIK4CB) [%] | %Inh (PIKFYVE) [%] | %Inh (PIM1) [%] | %Inh (PIM2) [%] | %Inh (PIM3) [%] | %Inh (PIP5K1A) [%] | %Inh (PIP5K1C) [%] | %Inh (PIP5K2B) [%] | %Inh (PIP5K2C) [%] | %Inh (PKAC-alpha) [%] | %Inh (PKAC-beta) [%] | %Inh (PKMYT1) [%] | %Inh (PKN1) [%] | %Inh (PKN2) [%] | %Inh (PLK1) [%] | %Inh (PLK2) [%] | %Inh (PLK3) [%] | %Inh (PLK4) [%] | %Inh (PRKCD) [%] | %Inh (PRKCE) [%]
COc1cccc(CNC(=O)NC2CCN(c3ccnc(Nc4ccc(F)cc4)n3)C2)c1 (stereo not shown) [GSK1379723] | 11 | 9 | 15 | 0 | 0 | 0 | 11 | 8 | 26 | 0 | 0 | 2 | 4 | 0 | 0 | 0 | 0 | 0 | 0 | 9
Fc1ccc(-c2nn3cccc(F)c3c2-c2ccncc2)cc1 [GW475620] | 0 | 28 | 0 | 0 | 0 | 0 | 28 | 19 | 0 | 11 | 47 | 11 | 9 | 11 | 9 | 69 | 0 | 3 | 19 | 6
COc1ccc(Nc2nccc(N3CCC(NC(=O)c4cc5ccccc5s4)C3)n2)cc1 (stereo not shown) [GSK1379738] | 19 | 0 | 25 | 0 | 21 | 0 | 40 | 13 | 47 | 0 | 0 | 3 | 23 | 0 | 11 | 0 | 0 | 3 | 0 | 17
Cc1ccc(NC(=O)Nc2ccccc2)cc1-c1ccc(C(=O)Nc2ccncc2)cc1 [GSK1398471] | 0 | 0 | 9 | 0 | 4 | 0 | 0 | 6 | 0 | 29 | 0 | 28 | 0 | 2 | 2 | 0 | 0 | 1 | 0 | 0
COc1ccc(Nc2nccc(N3CCC(NC(=O)C(C)c4ccc(Cl)cc4)CC3)n2)cc1 (stereo not shown) [GSK1379812] | 11 | 0 | 0 | 0 | 2 | 0 | 29 | 63 | 9 | 17 | 8 | 9 | 0 | 6 | 20 | 0 | 0 | 13 | 0 | 1
CC(C)c1cc(-c2ccc3c(N)n[nH]c3c2)nc(N)n1 [GSK2250882] | 0 | 0 | 20 | 0 | 15 | 26 | 49 | 36 | 2 | 0 | 0 | 14 | 0 | 0 | 0 | 0 | 0 | 0 | 0 | 5
Cn1cncc1-c1cc2c(Nc3ccc(OCc4ccccc4)cc3)ncnc2cn1 [GW281179] | 0 | 18 | 0 | 0 | 0 | 0 | 23 | 0 | 26 | 0 | 7 | 0 | 0 | 0 | 0 | 0 | 0 | 0 | 3 | 4
CC[C@@H]1CO[C@H](C(=O)Nc2ccccc2)CN1c1cc(-c2ccc3c(N)n[nH]c3c2)nc(NC)n1 [GSK2376236] | 33 | 0 | 14 | 0 | 3 | 0 | 39 | 3 | 3 | 74 | 73 | 0 | 85 | 0 | 0 | 0 | 0 | 0 | 0 | 3
Cc1ccc(NC(=O)Nc2ccccc2F)cc1-c1ccc(C(=O)Nc2ccncc2)cc1 [GSK1398477] | 0 | 0 | 6 | 0 | 0 | 0 | 0 | 0 | 0 | 46 | 32 | 18 | 26 | 12 | 5 | 0 | 0 | 0 | 19 | 4
CC(=O)c1c(C)c2cnc(Nc3ccc(N4CCNCC4)cn3)nc2n(C2CCCC2)c1=O | 0 | 39 | 0 | 0 | 0 | 0 | 0 | 0 | 14 | 0 | 6 | 23 | 0 | 15 | 0 | 0 | 0 | 6 | 18 | 55
Cc1ccccc1-c1cc(-c2c[nH]nc2-c2ccccn2)ccn1 [GW680061] | 0 | 0 | 0 | 0 | 0 | 12 | 39 | 15 | 28 | 0 | 0 | 0 | 0 | 0 | 0 | 0 | 0 | 0 | 0 | 10
CNc1cc(-c2ccc3c(N)n[nH]c3c2)nc(N)n1 [GSK2224810] | 11 | 0 | 15 | 0 | 0 | 18 | 45 | 5 | 27 | 8 | 0 | 4 | 10 | 0 | 0 | 0 | 0 | 5 | 0 | 15
Cl.Cl.Cl.N#Cc1ccc(CCNc2nccc(-c3cccc(CN4CCNCC4)c3)n2)cc1 [GSK2137462] | 26 | 0 | 20 | 0 | 13 | 0 | 0 | 0 | 11 | 13 | 5 | 18 | 0 | 2 | 5 | 5 | 0 | 6 | 18 | 76
Fc1ccc(-c2nc3n(c2-c2ccncc2)CCS3)cc1 [GI98581] | 0 | 0 | 0 | 0 | 0 | 33 | 47 | 0 | 12 | 33 | 23 | 10 | 0 | 0 | 0 | 0 | 0 | 0 | 1 | 0
O=C1NC(=O)C(c2ccc(Cl)cc2)=C1Nc1ccc(O)cc1 [SB-340867] | 13 | 9 | 0 | 3 | 0 | 0 | 40 | 0 | 0 | 0 | 18 | 0 | 0 | 12 | 0 | 0 | 0 | 0 | 0 | 1
CNc1nc(-c2ccc3c(N)n[nH]c3c2)cc(N2C[C@@H](C(=O)Nc3ccccc3)CC[C@H]2C)n1 [GSK2298859] | 0 | 0 | 0 | 0 | 0 | 0 | 50 | 0 | 3 | 57 | 66 | 0 | 0 | 0 | 0 | 0 | 0 | 0 | 16 | 0
O=C1NC(=O)C(c2ccc(Cl)cc2)=C1Nc1cccc(Cl)c1 [SB-317651] | 8 | 12 | 0 | 0 | 2 | 0 | 28 | 0 | 20 | 3 | 94.7 | 0 | 15 | 0 | 4 | 0 | 30 | 0 | 12 | 3
Cc1cnc(N)c(/C=C/c2cncc(C(=O)NCCc3ccc(Cl)cc3Cl)c2)c1.Cl [GSK190937] | 0 | 0 | 12 | 0 | 0 | 39 | 35 | 21 | 47 |  |  | 0 | 7 | 0 | 0 | 0 | 0 | 0 | 8 | 21
c1ccc(-c2ccnc3[nH]ccc23)cc1 [SB-693578] | 4 | 11 | 0 | 0 | 0 | 40 | 28 | 4 | 18 | 0 | 8 | 6 | 0 | 0 | 0 | 0 | 0 | 5 | 0 | 7
CN1c2ccc(-c3ccc(C(N)=O)cc3)cc2-c2[nH]ncc2S1(=O)=O | 0 | 4 | 9 | 0 | 13 | 0 | 81 | 6 | 64 | 13 | 0 | 0 | 0 | 0 | 4 | 3 | 13 | 0 | 3 | 12
COc1ccc(CSc2nnc(-c3ccc4c(c3)CCO4)o2)cc1 | 0 | 0 | 0 | 0 | 0 | 11 | 23 | 9 | 14 | 0 | 0 | 19 | 0 | 0 | 0 | 0 | 0 | 0 | 14 | 0
